From ChEMBL document CHEMBL3988442, “University of Dundee, Small-Polar-MMV Screening Library” (2021) come the findings set out here.

Each structure is given as a SMILES string. For some of these results: Entries with a potency or affinity are not part of this list.

Holding throughout (parameters): scale not given: direction of the effect not stated beside the values
For assay [1], the target named is Protein translocase subunit SecA (Escherichia coli (strain K12)) (UniProt P10408). Kind of assay: Assay to Identify E. coli SecA ATPase Inhibitors. The format is functional. As to conditions: 30 µM.
In assay [2] the target is T1, Ubiquitin-activating enzyme e1, putative (Leishmania donovani (strain BPK282A1)) (UniProt E9BSI1).
T1 sequence (whole entry): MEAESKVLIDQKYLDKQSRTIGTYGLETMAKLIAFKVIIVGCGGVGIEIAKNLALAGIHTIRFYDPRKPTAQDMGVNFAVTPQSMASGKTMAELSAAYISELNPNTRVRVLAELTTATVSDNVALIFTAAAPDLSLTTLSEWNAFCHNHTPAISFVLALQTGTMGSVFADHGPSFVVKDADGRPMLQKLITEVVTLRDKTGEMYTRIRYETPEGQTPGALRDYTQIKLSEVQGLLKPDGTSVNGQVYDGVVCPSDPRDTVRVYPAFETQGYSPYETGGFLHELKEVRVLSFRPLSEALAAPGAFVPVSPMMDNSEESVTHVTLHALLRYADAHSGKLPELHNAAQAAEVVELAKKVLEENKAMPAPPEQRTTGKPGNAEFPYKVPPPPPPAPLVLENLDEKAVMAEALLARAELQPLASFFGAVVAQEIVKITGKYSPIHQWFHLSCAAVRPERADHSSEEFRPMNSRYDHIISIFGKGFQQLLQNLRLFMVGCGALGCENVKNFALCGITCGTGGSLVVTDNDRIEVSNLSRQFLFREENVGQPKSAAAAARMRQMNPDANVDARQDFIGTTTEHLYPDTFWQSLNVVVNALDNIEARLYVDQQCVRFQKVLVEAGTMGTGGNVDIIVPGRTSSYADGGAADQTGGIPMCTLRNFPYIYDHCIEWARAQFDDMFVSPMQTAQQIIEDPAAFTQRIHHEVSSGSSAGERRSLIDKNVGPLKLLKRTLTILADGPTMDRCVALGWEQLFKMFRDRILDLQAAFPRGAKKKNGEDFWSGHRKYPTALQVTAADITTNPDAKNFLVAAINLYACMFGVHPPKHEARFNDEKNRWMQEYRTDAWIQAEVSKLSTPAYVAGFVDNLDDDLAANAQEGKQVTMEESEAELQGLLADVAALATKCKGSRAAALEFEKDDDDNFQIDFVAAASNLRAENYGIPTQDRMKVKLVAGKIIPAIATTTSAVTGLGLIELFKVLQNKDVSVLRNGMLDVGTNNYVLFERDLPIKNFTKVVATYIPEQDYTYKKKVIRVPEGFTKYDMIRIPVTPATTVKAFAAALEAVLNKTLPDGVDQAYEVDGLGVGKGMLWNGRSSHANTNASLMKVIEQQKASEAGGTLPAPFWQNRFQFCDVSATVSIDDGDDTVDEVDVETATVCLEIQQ
Briefly: Leishmania donovani Ubiquitin Activating Enzyme (LdE1). The format is functional. As to conditions: 30 µM.

Assay [3] addresses AMP-activated protein kinase, AMPK (Homo sapiens) (UniProt P54646+O43741+P54619+Q9UGJ0+Q9Y478+Q13131+Q9UGI9). Briefly: AMP-dependent Kinase enzyme assay. An in vitro enzyme assay that detects ADP turnover that is directly proportional to AMPK activity. This uses naive AMPK that is activated during the assay with MK-8722. The format is functional. As to conditions: 30 µM.
In assay [4] the target is Sialic acid-binding Ig-like lectin 9 (Homo sapiens) (UniProt Q9Y336). Briefly: Hs-Siglec9 ALPHAscreen SOP 20170721. As to conditions: 10 µM. For orientation: Bead proximity is the source of the signal in Alpha formats.
Another assay deals with Trypanosoma cruzi. Kind of assay: Trypanosoma cruzi phosphomannomutase and mannose-1-phosphate guanylyltransferase assay. The format is functional. As to conditions: 10 µM.
In assay [5] the target is T2, Arginase-2, mitochondrial (Homo sapiens) (UniProt P78540).
T2 sequence (whole entry): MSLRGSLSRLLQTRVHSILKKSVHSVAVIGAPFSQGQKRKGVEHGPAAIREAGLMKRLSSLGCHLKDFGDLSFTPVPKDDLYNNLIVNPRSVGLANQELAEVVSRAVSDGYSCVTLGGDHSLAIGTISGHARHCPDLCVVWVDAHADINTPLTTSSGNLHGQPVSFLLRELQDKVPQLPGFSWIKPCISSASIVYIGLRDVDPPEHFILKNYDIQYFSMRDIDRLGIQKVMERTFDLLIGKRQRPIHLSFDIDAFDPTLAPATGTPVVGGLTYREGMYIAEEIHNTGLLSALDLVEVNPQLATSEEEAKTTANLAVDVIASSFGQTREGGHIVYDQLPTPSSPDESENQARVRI
Kind of assay: in vitro enzyme assay to detect the production of urea directly proportional to the activity of Arginase II. Further: in the data most compounds retested in dose-response had high values. The class given is functional. As to conditions: 33.3 µM.

Assay [6] deals with T3, Proteasome subunit beta (Trypanosoma cruzi) (UniProt O96673).
T3 sequence (whole entry): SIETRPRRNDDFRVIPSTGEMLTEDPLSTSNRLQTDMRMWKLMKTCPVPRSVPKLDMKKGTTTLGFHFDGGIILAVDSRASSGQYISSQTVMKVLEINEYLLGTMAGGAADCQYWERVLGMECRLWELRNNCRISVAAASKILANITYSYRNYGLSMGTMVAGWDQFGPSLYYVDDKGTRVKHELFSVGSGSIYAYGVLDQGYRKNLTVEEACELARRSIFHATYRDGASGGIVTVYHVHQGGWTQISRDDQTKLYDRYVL
Kind of assay: Trypanosoma cruzi proteasome chymotrypsin-like activity (TcProtChymo) assay. Further: in the data most compounds retested in dose-response had high values. As to conditions: 9.37 µM. The format is functional.

The species entered for the next assay is Homo sapiens. Kind of assay: To identify inhibition of the IFN signalling (Jak-Stat) pathway via expression of an eGFP reporter gene under the control of an IFN-stimulated response element (ISRE) containing MxA promoter. The format is functional. As to conditions: 30 µM.
Assay [7] deals with T4, Tyrosyl-tRNA synthetase, putative (Trypanosoma cruzi (strain CL Brener)) (UniProt Q4DSP6).
T4 sequence (whole entry): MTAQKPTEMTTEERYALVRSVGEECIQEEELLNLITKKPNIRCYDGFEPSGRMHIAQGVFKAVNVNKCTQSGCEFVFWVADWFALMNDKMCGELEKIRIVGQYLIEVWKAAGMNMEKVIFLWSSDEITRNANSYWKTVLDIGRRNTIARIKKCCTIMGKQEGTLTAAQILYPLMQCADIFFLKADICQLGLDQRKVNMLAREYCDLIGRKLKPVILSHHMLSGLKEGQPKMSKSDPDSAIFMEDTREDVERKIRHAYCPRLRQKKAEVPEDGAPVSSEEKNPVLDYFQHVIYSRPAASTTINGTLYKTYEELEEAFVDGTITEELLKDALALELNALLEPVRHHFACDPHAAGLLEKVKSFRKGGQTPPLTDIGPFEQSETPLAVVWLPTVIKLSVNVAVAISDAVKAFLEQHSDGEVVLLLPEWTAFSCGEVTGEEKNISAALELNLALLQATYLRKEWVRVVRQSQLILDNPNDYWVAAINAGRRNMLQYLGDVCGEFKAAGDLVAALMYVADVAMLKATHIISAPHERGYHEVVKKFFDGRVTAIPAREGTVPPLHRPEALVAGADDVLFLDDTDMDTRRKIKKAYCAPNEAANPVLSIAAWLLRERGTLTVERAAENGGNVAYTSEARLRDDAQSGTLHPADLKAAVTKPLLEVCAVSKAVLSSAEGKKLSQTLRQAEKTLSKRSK
Briefly: Trypanosoma cruzi tyrosyl tRNA synthetase (TcYRS) _High Tyrosine SOP. Further: in the data most compounds retested in dose-response had high values. The format is functional. As to conditions: 30 µM.

Assay [8] concerns the target T4, Tyrosyl-tRNA synthetase, putative (Trypanosoma cruzi (strain CL Brener)). Briefly: Trypanosoma cruzi tyrosyl tRNA synthetase (TcYRS) SOP. The class given is functional. As to conditions: 30 µM.
The target in assay [9] is Chromo domain-containing protein 1 (Saccharomyces cerevisiae (strain ATCC 204508 / S288c) (Baker's yeast)) (UniProt P32657). Briefly: ScCHD-1 Enzyme Inhibition Assay. Further: in the data most compounds retested in dose-response had high values. The class given is functional. As to conditions: 30 µM.
Chromo domain-containing protein 1 (Saccharomyces cerevisiae (strain ATCC 204508 / S288c) (Baker's yeast)), sequence (P32657 whole entry, the tested form may be a part): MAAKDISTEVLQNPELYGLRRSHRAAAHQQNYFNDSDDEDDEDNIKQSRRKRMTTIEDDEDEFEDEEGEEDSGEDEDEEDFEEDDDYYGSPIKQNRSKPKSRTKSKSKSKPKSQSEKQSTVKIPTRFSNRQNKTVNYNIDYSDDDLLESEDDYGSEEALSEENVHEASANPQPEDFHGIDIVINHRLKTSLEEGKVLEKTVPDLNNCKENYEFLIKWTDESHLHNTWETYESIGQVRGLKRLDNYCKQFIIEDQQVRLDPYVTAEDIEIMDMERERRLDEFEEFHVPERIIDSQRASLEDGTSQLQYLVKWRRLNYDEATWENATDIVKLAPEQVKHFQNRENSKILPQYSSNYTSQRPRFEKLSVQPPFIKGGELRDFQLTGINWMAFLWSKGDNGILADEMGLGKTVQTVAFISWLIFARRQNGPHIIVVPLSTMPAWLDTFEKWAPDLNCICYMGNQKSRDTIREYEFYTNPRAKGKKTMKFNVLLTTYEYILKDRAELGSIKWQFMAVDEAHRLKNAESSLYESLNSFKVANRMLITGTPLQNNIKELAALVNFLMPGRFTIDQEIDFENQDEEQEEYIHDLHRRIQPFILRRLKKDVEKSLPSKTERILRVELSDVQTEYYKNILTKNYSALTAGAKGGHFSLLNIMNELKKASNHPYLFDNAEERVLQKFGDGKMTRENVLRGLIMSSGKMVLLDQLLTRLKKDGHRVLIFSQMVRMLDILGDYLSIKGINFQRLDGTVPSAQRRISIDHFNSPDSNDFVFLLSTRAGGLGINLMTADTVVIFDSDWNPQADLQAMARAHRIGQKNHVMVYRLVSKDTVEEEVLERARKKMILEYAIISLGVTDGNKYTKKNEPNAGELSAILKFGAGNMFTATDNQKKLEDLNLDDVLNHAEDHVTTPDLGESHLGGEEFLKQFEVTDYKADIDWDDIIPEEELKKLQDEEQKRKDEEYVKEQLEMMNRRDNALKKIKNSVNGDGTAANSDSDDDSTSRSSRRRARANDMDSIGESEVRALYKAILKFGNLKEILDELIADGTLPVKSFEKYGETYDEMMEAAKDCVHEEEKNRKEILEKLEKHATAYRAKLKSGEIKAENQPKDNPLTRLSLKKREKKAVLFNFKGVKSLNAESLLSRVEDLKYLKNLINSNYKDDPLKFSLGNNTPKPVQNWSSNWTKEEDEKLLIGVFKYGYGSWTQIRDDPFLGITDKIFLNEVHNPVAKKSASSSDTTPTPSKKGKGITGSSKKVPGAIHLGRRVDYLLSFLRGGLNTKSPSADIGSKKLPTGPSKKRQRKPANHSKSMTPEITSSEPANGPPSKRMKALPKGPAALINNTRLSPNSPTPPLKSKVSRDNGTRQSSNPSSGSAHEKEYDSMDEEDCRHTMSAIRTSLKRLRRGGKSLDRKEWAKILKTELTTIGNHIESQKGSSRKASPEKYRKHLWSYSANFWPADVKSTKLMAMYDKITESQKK

Sialic acid-binding Ig-like lectin 9 (Homo sapiens), sequence (Q9Y336 whole entry): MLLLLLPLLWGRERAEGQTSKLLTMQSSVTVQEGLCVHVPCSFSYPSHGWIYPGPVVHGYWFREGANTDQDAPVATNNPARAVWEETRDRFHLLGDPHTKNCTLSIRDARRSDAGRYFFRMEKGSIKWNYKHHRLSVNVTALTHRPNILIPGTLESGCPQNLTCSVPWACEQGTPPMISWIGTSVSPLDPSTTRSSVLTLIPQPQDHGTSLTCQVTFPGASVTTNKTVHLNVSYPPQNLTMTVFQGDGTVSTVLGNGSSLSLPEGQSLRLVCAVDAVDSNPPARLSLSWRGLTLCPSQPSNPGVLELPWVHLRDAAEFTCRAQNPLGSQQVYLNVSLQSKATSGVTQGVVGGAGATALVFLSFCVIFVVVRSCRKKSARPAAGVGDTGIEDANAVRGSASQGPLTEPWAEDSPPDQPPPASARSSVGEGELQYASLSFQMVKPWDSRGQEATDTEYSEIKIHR
Protein translocase subunit SecA (Escherichia coli (strain K12)), sequence (P10408 whole entry): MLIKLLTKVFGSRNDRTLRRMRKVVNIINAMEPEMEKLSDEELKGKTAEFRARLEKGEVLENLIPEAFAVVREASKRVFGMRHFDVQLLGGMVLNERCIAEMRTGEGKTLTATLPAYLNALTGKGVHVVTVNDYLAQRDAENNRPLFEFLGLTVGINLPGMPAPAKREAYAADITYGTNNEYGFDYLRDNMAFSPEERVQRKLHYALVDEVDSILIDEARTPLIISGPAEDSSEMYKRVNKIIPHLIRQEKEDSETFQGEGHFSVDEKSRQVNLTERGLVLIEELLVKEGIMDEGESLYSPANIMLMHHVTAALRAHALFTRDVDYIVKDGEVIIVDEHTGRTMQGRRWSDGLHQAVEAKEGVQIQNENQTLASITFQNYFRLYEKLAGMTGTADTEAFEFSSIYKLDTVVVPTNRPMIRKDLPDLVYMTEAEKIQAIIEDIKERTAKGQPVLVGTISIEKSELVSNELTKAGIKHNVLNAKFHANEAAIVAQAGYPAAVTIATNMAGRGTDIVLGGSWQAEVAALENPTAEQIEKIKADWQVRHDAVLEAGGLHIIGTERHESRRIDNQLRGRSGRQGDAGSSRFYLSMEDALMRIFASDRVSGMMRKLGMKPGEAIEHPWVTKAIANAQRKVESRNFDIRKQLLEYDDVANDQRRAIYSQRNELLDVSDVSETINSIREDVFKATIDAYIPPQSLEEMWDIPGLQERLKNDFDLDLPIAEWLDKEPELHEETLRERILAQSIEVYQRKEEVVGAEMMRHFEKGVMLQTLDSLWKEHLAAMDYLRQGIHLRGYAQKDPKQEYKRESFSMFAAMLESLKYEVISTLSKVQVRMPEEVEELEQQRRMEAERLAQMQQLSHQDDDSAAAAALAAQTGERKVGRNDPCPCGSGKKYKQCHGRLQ

In the case of `CCOCCCNC(=O)c1nn(CC)cc1Cl`, the Percent Effect in [1] was -0.389%; in assay [2], 14.7%; in assay [3] it was -2.38%; in assay [4], -8.09%; with Trypanosoma cruzi, 3.14%; in assay [5], -8.28%. Besides, the Percent Effect in [6] was 12.8%; in the assay filed under Homo sapiens, 18.8%; in [7], 5.29%; in assay [8] it was 12.8%; in assay [9] it was -10.4%.

Take `O=C(O)c1nnn(-c2ccc(OC(F)(F)F)cc2)c1-c1ccncc1`: the Percent Effect in assay [1] was -2.53%; in assay [2] it was 21.1%; in assay [3] it was -1.66%; in assay [4], -2.5%; in the assay on Trypanosoma cruzi it was 3.8%; in [5], 3.55%. The Percent Effect is 20.4% in assay [6]; 2.21% in the assay filed under Homo sapiens; 3.19% in assay [7]; 15.6% in [8]; 41.3% in assay [9].

Turning to `O=C1COC2(CCN(Cc3ccc(F)cc3)CC2)CN1`, the Percent Effect in [1] was -4.15%; in assay [2], 2.7%; in [3] it was 2.05%; in assay [4] it was -2.96%; in the assay on Trypanosoma cruzi it was 6.25%; in [5], -0.417%. Besides, the Percent Effect is 10.2% in [6]; -6.9% in the assay filed under Homo sapiens; 5.94% in assay [7]; 15.8% in assay [8]; -6.08% in [9].

Take `O=C(CCc1cccnc1)N1CCCC(n2cncn2)C1` (stereo unspecified): the Percent Effect in assay [1] was -2.09%; in [2] it was 0%; in assay [3], 4.67%; in [4], 4.06%; with Trypanosoma cruzi, 2.74%; in assay [5] it was 0.76%. The Percent Effect is -1.23% in assay [6]; -1.71% in the assay filed under Homo sapiens; 2.46% in assay [7]; -1.27% in assay [8]; -1.28% in [9].

As to `CNS(=O)(=O)c1ccc(C(=O)N2CCCC(n3cccn3)C2)cc1` (stereo unspecified), the Percent Effect in assay [1] was -7.19%; in assay [2] it was 13.2%; in [3], -7.33%; in assay [4], 8.86%; in the assay on Trypanosoma cruzi, 4.89%; in assay [5], -4.21%. For the same compound, the Percent Effect in assay [6] was 2.17%; in the assay listed under Homo sapiens it was 1.3%; in assay [7] it was 3.43%; in [8] it was 17.1%; in assay [9], -14.7%.

Regarding `CCc1cccc(N2CCC(NC(=O)c3cc[nH]n3)CC2)c1`, the Percent Effect in assay [1] is -4.19%; in assay [2] it was 6.33%; in [3], 8.15%; in assay [4] it was -6.72%; with Trypanosoma cruzi, -3.59%; in assay [5] it was -5.38%. Moreover, the Percent Effect in [6] is 11.2%; in the assay listed under Homo sapiens it was 28.6%; in assay [7], 2.08%; in assay [8] it was 5.06%; in [9] it was -20.9%.

Turning to `CC(Cn1ccnc1)NC(=O)N1CCN(Cc2cccnc2)CC1` (stereo unspecified), the Percent Effect in assay [1] was -5%; in assay [2], 18.4%; in assay [3], -6.12%; in assay [4] it was 5.79%; with Trypanosoma cruzi, 8.46%; in assay [5], -3.83%. Besides, the Percent Effect in [6] was 11.5%; in the assay filed under Homo sapiens, 4.46%; in assay [7], 7.35%; in [8], 19.5%; in assay [9] it was -10.3%.

In the case of `CCC1CN(C(=O)c2ccc(=O)[nH]c2)CCC(=O)N1Cc1ccccc1` (stereo unspecified), the Percent Effect in assay [1] was -1.75%; in [2], 4.17%; in [3], -3.51%; in assay [4], -12.5%; in the assay on Trypanosoma cruzi, -3.21%; in assay [5], 3.09%. The Percent Effect in assay [6] is 14%; in the assay filed under Homo sapiens it was 14.1%; in assay [7], 0%; in [8] it was 2.56%; in [9], -2.44%.

For the compound `CNc1oc(-c2ccc(OC)c(S(=O)(=O)N3CCCCC3)c2)nc1C#N`, the Percent Effect in [1] is -1.33%; in assay [2], 1.33%; in assay [3], 15.5%; in assay [4] it was 7.55%; in the assay on Trypanosoma cruzi, -5.7%; in assay [5], -6.51%. Also, the Percent Effect was 9.98% in assay [6]; -4.26% in the assay filed under Homo sapiens; 5.29% in assay [7]; 2.56% in assay [8]; -9.36% in assay [9].

As for `CCc1nc(N)sc1C(=O)N1CCCC(CCc2ccccc2C)C1` (stereo unspecified), the Percent Effect was -4.6% in assay [1]; 5.41% in assay [2]; -6.81% in assay [3]; 34.1% in [4]; 4.59% with Trypanosoma cruzi; -0.744% in [5]. Also, the Percent Effect in assay [6] is 10.6%; in the assay listed under Homo sapiens, 34.9%; in assay [7], 9.68%; in assay [8], 18.5%; in assay [9] it was -1.19%.

For `COCc1nn(C(C)C)c2c1CCN(Cc1cccs1)C2`, the Percent Effect in assay [1] is -0.481%; in assay [2] it was 11%; in [3], 1.5%; in [4], 8.32%; in the assay on Trypanosoma cruzi, 0.198%; in assay [5] it was -0.798%. The Percent Effect in [6] was 12.4%; in the assay filed under Homo sapiens, -11.8%; in assay [7] it was 7.29%; in [8], 16.1%; in assay [9], -1.6%.
